# In the supplement of paper PMC10127200:
# Where a name gives a salt, the structure may show the parent alone.
# Test system: OVCAR4
# Test: Euclidean distance of Cell Painting phenotypic profile (signed KS, 77 features) to DMSO centroid (dimensionless distance); 5 or 10 uM (library dependent); higher = stronger phenotypic change vs DMSO (phenoactivity)
# Settings: 48 h
# In short: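 Five cancer lines and a healthy fibroblast line received library compounds at 10 or 5 uM (library-dependent, 0.1% DMSO final) for 48 h. Stained cells were imaged confocally at 20X (9 fields/well). Harmony extracted 77 features, each scored as a signed Kolmogorov-Smirnov statistic against same-plate vehicle wells. Profiles were plate-position corrected, correlation-weighted and replicate-averaged at the top dose. Phenoactivity is the Euclidean distance from each profile to the median vehicle profile.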
row,SMILES,Euclidean distance
1,O=C(O)c1ccccc1O [Salicylic acid],1.08
2,CN1CCCN=C1/C=C/c1cccs1 [Pyrantel Pamoate],1.2
3,CN[C@@H]1[C@@H](O[C@H]2O[C@H](CO)[C@@H](N)[C@H](O)[C@H]2O)OC2C[C@@H](N)[C@@H](O[C@H]3[C@H](O)[C@@H](O)[C@H](N)C[C@@H]3N)OC2[C@@H]1O (stereo not given in full) [Apramycin Sulfate],1.19
4,CCOC(=O)c1ccc(O)cc1 [Ethylparaben],1.31
5,CC(C)(C)c1[nH]cnc1/C=c1\[nH]c(=O)/c(=C/c2ccccc2)[nH]c1=O [Plinabulin (NPI-2358)],2.86
6,C[C@H](NC(=O)CCC(F)(F)F)C(=O)N[C@@H]1C(=O)N(CCO)c2ncccc2-c2ccccc21,1.09
7,CC1=C(/C=C/C(C)=C/C=C/C(C)=C/C(=O)Nc2ccc(O)cc2)C(C)(C)CCC1 [Fenretinide],2.4
8,Cn1cnc2c(F)c(Nc3ccc(Br)cc3F)c(C(=O)NOCCO)cc21,1.91
9,OC(CCN1CCCC1)(c1ccccc1)C1CCCCC1 (stereo not given) [Procyclidine HCl],0.869
10,CCN(C(=O)c1c(O)c2c(Cl)cccc2n(C)c1=O)c1ccccc1 [Laquinimod],1.25
11,COc1ccc(CN2CCN(C(c3ccc(F)cc3)c3ccc(F)cc3)CC2)c(OC)c1OC [Lomerizine 2HCl],1.72
12,O=c1cc(CO)occ1O [Kojic acid],1.14
13,CC[C@@H](C)Nc1cc(C(=O)N[C@H]2C[C@H]3CC[C@@H](C2)N3c2ccc(C(=O)C3CC3)cn2)c(C)cc1C(N)=O,3.3
14,CCC(C)n1ncn(-c2ccc(N3CCN(c4ccc(OCC5COC(Cn6cncn6)(c6ccc(Cl)cc6Cl)O5)cc4)CC3)cc2)c1=O (stereo not given) [Itraconazole],1
15,CC(O)Cn1cnc2c1c(=O)n(C)c(=O)n2C (stereo not given) [Proxyphylline],1.03
16,C=C1CC[C@H](O)C/C1=C/C=C1\CCC[C@]2(C)[C@@H]([C@H](C)CCCC(C)(C)O)CC[C@@H]12 [Calcifediol],2.24
17,CC(C)C[C@H](NC(=O)CNC(=O)[C@H](Cc1ccc(O)cc1)NC(=O)[C@H](CO)NC(=O)[C@H](Cc1c[nH]c2ccccc12)NC(=O)[C@H](Cc1cnc[nH]1)NC(=O)[C@@H]1CCC(=O)N1)C(=O)N[C@@H](CCCNC(=N)N)C(=O)N1CCC[C@H]1C(=O)NCC(N)=O [Gonadorelin Acetate],1.22
18,COc1ccccc1N1CCN(CC(O)COc2cccc3ccccc23)CC1 (stereo not given) [Naftopidil],0.99
19,C=C1C(=O)O[C@H]2[C@H]1CC/C(C)=C/CC[C@@]1(C)O[C@@H]21 [(-)-Parthenolide],1.16
20,OCCN1C[C@H](O)[C@@H](O)[C@H](O)[C@H]1CO [Miglitol],1.27
21,COc1ccc2cc([C@H](C)C(=O)O)ccc2c1 [Naproxen Sodium],0.977
22,CCCCCCOC(=O)NC(=N)c1ccc(NCc2nc3cc(C(=O)N(CCC(=O)OCC)c4ccccn4)ccc3n2C)cc1 [Dabigatran Etexilate],1.47
23,CN1CCC(=C2c3ccccc3CCc3cccnc32)CC1 [Azatadine dimaleate],1.44
24,COc1cc(Nc2ncc(F)c(Nc3ccc4c(n3)N(COP(=O)(O)O)C(=O)C(C)(C)O4)n2)cc(OC)c1OC [R788 (Fostamatinib) Disodium],2.19
25,CO[C@H]1C[C@@H]2CC[C@@H](C)[C@@](O)(O2)C(=O)C(=O)N2CCCC[C@H]2C(=O)O[C@H]([C@H](C)C[C@@H]2CC[C@H](n3cnnn3)[C@H](OC)C2)CC(=O)[C@H](C)/C=C(\C)[C@@H](O)[C@@H](OC)C(=O)[C@H](C)C[C@H](C)/C=C/C=C/C=C/1C [Zotarolimus(ABT-578)],2.09
26,CO[C@@H](C(=O)N1Cc2[nH]nc(NC(=O)c3ccc(N4CCN(C)CC4)cc3)c2C1)c1ccccc1,1.03
27,CCCCS(=O)(=O)N[C@@H](Cc1ccc(OCCCCC2CCNCC2)cc1)C(=O)O [Tirofiban Hydrochloride],1.39
28,CCOC(=O)c1ccc(N)cc1 [Benzocaine hydrochloride],0.998
29,CSc1nc2cc(Cl)c(Oc3cccc(Cl)c3Cl)cc2[nH]1 [Triclabendazole],0.772
30,CN[C@@H]1[C@H](O)[C@H](NC)[C@H]2O[C@@]3(O)C(=O)C[C@@H](C)O[C@H]3O[C@@H]2[C@H]1O [Spectinomycin 2HCl],0.972
